# Test results reported in PubChem BioAssay AID652208 (Broad Institute, 2013).
# Entries with a potency or affinity are not part of this list. A number with no mark means an inactive call.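 The calls were made as follows: active = Loss of cell signal with fitted half-effect dose at or below twice the top valid tested dose; inconclusive = Poor fit, or flat fit from -70 to -30 percent; inactive = Half-effect above limit, rising signal, or flat within 30 percent.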
# Experiment: viability loss in HEK293T cells – cell-based, cherry-picks, cytotoxicity control for HIV Vif inhibitor project, dose response (AID 652208);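 also: 0% = median neutral control wells and -100% = median staurosporine control wells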
# Conditions: CellTiter-Glo luminescence, 24 h; series mostly up to 26 µM; activity change, negative = cytotoxicity: at the top concentration
row,SMILES,"activity change, negative = cytotoxicity [%]"
1,COc1cccc(N2CCN(C(=O)c3ccc(CS(=O)c4ccc(C)cc4)o3)CC2)c1 (stereo not given),-14.4
2,COc1ccc(OC)c(/C=C/c2nc3ccccc3[nH]c2=O)c1,-29.7
3,Cc1ccc(-n2nnc3c(=O)n(CC(=O)OCc4ccccc4)cnc32)cc1,-0.069
4,Cc1cc(-c2nnc(SCC(=O)c3ccc(Cl)cc3)o2)no1,-6.3
5,CCOc1ccc(C(=O)c2cc([N+](=O)[O-])ccc2N2CCOCC2)cc1,-13.8
6,CCCOc1ccc(C(O)(CCC)CCN2CCCCC2)cc1 (stereo not given),-4.04
7,COc1ccc(CC(=O)Nc2ccc(-c3noc(-c4cc(OC)c(OC)c(OC)c4)n3)cc2)cc1,0.981
8,Cc1ccc2c(c1)N(CC(=O)N1CCCCCC1)C(=O)C(C)O2 (stereo not given),-2.8
9,O=C(CCCn1c(=S)[nH]c2ccccc2c1=O)N1CCN(c2cccc(Cl)c2)CC1,-17.7
10,CC(NC(=O)CSc1nc2c(c(C(F)(F)F)n1)CCc1ccccc1-2)c1ccccc1 (stereo not given),-19.9
11,CCOC(=O)C1(Cc2ccccc2)CCN(Cc2csc(C(C)=O)c2)CC1,-3.82
12,NCCCC[C@H](N[C@@H](CCc1ccccc1)C(=O)O)C(=O)N1CCC[C@H]1C(=O)O,2.25
13,CCOC(=O)c1nc(Nc2ccc(C(=O)OC)cc2)c2ccccc2n1,-17.9
14,Cc1ccc2c(c1)C1CN(C)CCC1N2S(=O)(=O)c1cccc(C(F)(F)F)c1 (stereo not given),-8.3
15,CCOC(=O)C1CCCN(CC(=O)Nc2c(C(=O)OC)[nH]c3ccc(Cl)cc23)C1 (stereo not given),-13.6
16,O=C(CCN1CCOCC1)Nc1ccc(Cl)cc1,0.037
17,NCCCCCC(=O)Nc1ccncc1,-9.61
18,COc1ccc(CNC(=O)CN2C(=O)NC(c3ccccc3)(c3ccccc3)C2=O)cc1,-6.23
19,CC(C)c1ccc(NC(=O)N2CCCC2C(=O)Nc2ccc(-n3cnnn3)cc2)cc1 (stereo not given),0.715
20,Cc1nnc2ccc(-c3ccc(NS(=O)(=O)c4ccc(F)cc4F)cc3)nn12,-2.74
